Measurements as given in PubChem BioAssay (NCI).
About 79,000 compounds went through this panel and 15% of them were active in at least one assay; those are over-represented in the sample as a whole. No stated cut-off is given here; in the data, active means growth inhibition above about 70%; inactive means the rest.

Experiments:
[1] = NCI Yeast Anticancer Drug Screen. Data for the rad50 strain (AID 155);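 further: 0% = growth of vehicle-only cultures of the same strain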; conditions: S. cerevisiae rad50 strain growth inhibition; at 50.0 µM; active compounds read high
In short: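 Genetically altered yeast (DNA repair pathway); compound treatment; growth inhibition vs vehicle ctrl.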

[2] = NCI Yeast Anticancer Drug Screen. Data for the mec2-1 strain (AID 157); conditions: S. cerevisiae mec2-1 strain, at 50.0 µM, active compounds read high
In short: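 Mutant yeast (mec2-1) grown with compound; growth inhibition relative to vehicle control reported.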

[3] = NCI Yeast Anticancer Drug Screen. Data for the sgs1 mgt1 strain (AID 161);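 further: 0% = growth of cultures given vehicle only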; conditions: S. cerevisiae sgs1 mgt1 strain, at 50.0 µM, active compounds read high
In short: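 This yeast growth screen uses a strain with defined DNA-repair lesions; compound-treated growth is compared with vehicle-treated growth.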

[4] = NCI Yeast Anticancer Drug Screen. Data for the cln2 rad14 strain (AID 165);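 further: 0% = growth equal to vehicle treated cultures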; conditions: S. cerevisiae cln2 rad14 strain, at 50.0 µM, active compounds read high
In short: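 Readout is yeast growth inhibition versus vehicle-treated controls, using a strain with cln2 and rad14 alterations exposed to compound.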

[5] = NCI Yeast Anticancer Drug Screen. Data for the bub3 strain (AID 167); conditions: S. cerevisiae bub3 mutant strain, at 50.0 µM, active compounds read high
In short: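 Yeast carrying a defined mutation is treated with each compound, and growth is compared with that of vehicle-exposed cells to give inhibition.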

[6] = NCI Yeast Anticancer Drug Screen. Data for the mlh1 rad18 strain (AID 175); conditions: S. cerevisiae mlh1 rad18 strain growth inhibition; at 50.0 µM; active compounds read high
In short: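 Genetically defined yeast (DNA repair-deficient) exposed to compounds; growth inhibition determined relative to vehicle.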

Measured: growth inhibition

CN(C)CCC(=O)c1ccc(C(=O)CCN(C)C)cc1
inactive: [1] -0.4% | [2] 25.6% | [3] -17.1% | [4] -14.8% | [5] -16.2% | [6] -21.2%

Cc1ccc(S(=O)(=O)NC(Cc2ccccc2)C(=O)NCc2cccnc2)cc1 (stereo unspecified)
inactive: [1] 23.6% | [2] -8.4% | [3] 5.2% | [4] 4.45% | [5] -4.1% | [6] 4.65%

CCOC(=O)C12CCCC1(O)N(NC(=O)c1ccccc1)C(C)=C2C(=O)OC (stereo unspecified)
inactive: [1] 10.8% | [2] 21.6% | [3] 6.3% | [4] -56.5% | [5] 2.95% | [6] -10.2%

C=CCOCc1ccc(C(C)(C)CC(C)(C)C)cc1
inactive: [1] -5.25% | [2] 13.5% | [3] 8.6% | [4] -75.5% | [5] 16.1% | [6] 15.7%

O=C(O)C(C(=O)O)C(c1cccc([N+](=O)[O-])c1)C(c1ccccc1)[N+](=O)[O-] (stereo unspecified)
inactive: [1] 52.5% | [2] 18.2% | [3] 45.5% | [4] 12.2% | [5] 22.2% | [6] 37.7%

CCCCCCC(C)(C)NC(N)=O
inactive: [1] -9.4% | [2] 4.4% | [3] -4.5% | [4] 16.8% | [5] 3.75% | [6] -11.8%

O=C(Nc1ccccc1)N1CCC[C@@H]2CCCC[C@@H]21
inactive: [1] 3.2% | [2] -0.15% | [3] 0.7% | [4] -82.4% | [5] -6.8% | [6] -4.45%

Cc1cc(Cl)ccc1N=C1NC(=O)C(CC(=O)Nc2cccc(Cl)c2)S1 (stereo unspecified)
inactive: [1] 28.6% | [2] 15% | [3] -8.85% | [4] 27.6% | [5] 1.8% | [6] 10.2%

OCCOc1ccc(C(Cc2ccccc2)N(CCO)CCO)cc1 (stereo unspecified)
inactive: [1] -10.1% | [2] 2.15% | [3] 7.5% | [4] -12.6% | [5] 4.7% | [6] -1.45%

O=C(Cn1ccnc1[N+](=O)[O-])c1ccc(F)cc1
inactive: [1] 62.8% | [2] -13.9% | [3] 33.9% | [4] 4.6% | [5] -9.9% | [6] 13.3%

NC(=O)c1cc[cH-]c1.[Fe+2].c1cc[cH-]c1
inactive: [1] -10.1% | [2] 9% | [3] -4.75% | [4] -2.05% | [5] 5.35% | [6] 12.9%

Cc1cc(=O)n2[nH]nnc2n1
inactive: [1] 10.5% | [2] 17.6% | [3] 26.4% | [4] 13.2% | [5] 12.5% | [6] 14.2%

CC(C)C(=O)Nc1nc(OCCc2ccc([N+](=O)[O-])cc2)c2ncn(C3CC(O)C(CO)O3)c2n1 (stereo unspecified)
inactive: [1] 3.5% | [2] -0.2% | [3] 5.8% | [4] 8.5% | [5] -0.75% | [6] -11.8%

CC1(C)N=C(/C(Cl)=[N+](/[O-])C(=O)c2ccc(Cl)cc2)C(C)(C)N1O
inactive: [1] -21.1% | [2] -26.9% | [3] -24.1% | [4] -7.3% | [5] -38.6% | [6] -8.4%

CCOC(=O)c1nc(SC)sc1NC(=O)c1ccc([N+](=O)[O-])cc1
inactive: [1] -11% | [2] -24.8% | [3] -30.8% | [4] 27.1% | [5] -14.7% | [6] -21.6%

CN1CC(=O)N2CCCCC2C(c2ccccc2)C1 (stereo unspecified)
inactive: [1] -4.85% | [2] 2.85% | [3] -0.25% | [4] -34.7% | [5] -9.35% | [6] -1.25%

OCc1nc2ccccc2[nH]1
inactive: [1] 5.6% | [2] -4.5% | [3] -3.55% | [4] -27.2% | [5] 14.1% | [6] 3.3%

Cc1cc(C)n2c(-c3ccccc3)nnc2c1
inactive: [1] 19.1% | [2] -7.2% | [3] -20.2% | [4] -7.05% | [5] 8.05% | [6] -8.85%

O=c1ccc(O)c[nH]1
inactive: [1] 12.3% | [2] 18.8% | [3] 34.7% | [4] 9.95% | [5] 2.8% | [6] 16.1%

COc1cccc2sc(-n3c(C)nc4ccccc4c3=O)nc12
inactive: [1] 33.5% | [2] 12.5% | [3] 54.8% | [4] 17.9% | [5] 51.9% | [6] 40.5%

CCC1C(C)C=CN1c1nc(N)nc(NS(=O)(=O)c2cc(C)c(Cl)cc2S)n1 (stereo unspecified)
inactive: [1] -18.2% | [2] 2.5% | [3] 17.7% | [4] -1.9% | [5] 4.3% | [6] 12.2%

Clc1cccc(Cl)c1C(Nc1ncccn1)Nc1ncccn1
inactive: [1] 12.2% | [2] 14.8% | [3] 12.1% | [4] -16.4% | [5] 9.6% | [6] 20.4%

c1cc2cc(c1)CNCCNCCNCc1cccc(c1)CNCCNCCNC2
inactive: [1] -22.4% | [2] -17.4% | [3] -30.6% | [4] 16.9% | [5] 6% | [6] -2.9%

[O-][n+]1c2ccc(Cl)cc2nc2ccc(Cl)cc21
inactive: [1] -9.35% | [2] -10.9% | [3] -8.25% | [4] -27.4% | [5] 1.45% | [6] -4.6%

CN(C)c1ccc(/C=C2N=C(/C=C\c3ccccc3)OC\2=O)cc1
inactive: [1] -5.5% | [2] 4.75% | [3] -6.05% | [4] 0.25% | [5] 7.55% | [6] 9.45%

CC(O)C(O)C(O)C(=O)C=O (stereo unspecified)
inactive: [1] 5.8% | [2] 29.1% | [3] 6.1% | [4] 14.2% | [5] -25.4% | [6] 10.4%

CC(=O)Oc1ccccc1C=C(C(=O)O)C(=O)O
inactive: [1] -7.7% | [2] -11.5% | [3] -8.1% | [4] -20.7% | [5] -9.2% | [6] -10.9%

CCOC(=O)C(C)(C)/C=C\C(Cl)=C(Cl)Cl
inactive: [1] 4.1% | [2] 4.2% | [3] 8.75% | [4] 4.25% | [5] 19.2% | [6] -34.5%

CCOC(=O)C1=C(C(=O)c2ccccc2)C(c2ccc(Cl)cc2Cl)C(C(=O)c2ccccc2)=C(C(=O)OCC)N1
inactive: [1] -11.3% | [2] -8.2% | [3] -16.6% | [4] -3.45% | [5] -9% | [6] -1.5%

C/C(=C\c1ccc(F)cc1)C(=O)O
inactive: [1] 20.2% | [2] -0.95% | [3] 0% | [4] 11.2% | [5] 14.9% | [6] 13.8%

c1ccc(C(c2ccc3c(c2)CCCC3)C(c2ccccc2)(c2ccccc2)c2ccccc2)cc1 (stereo unspecified)
inactive: [1] -0.05% | [2] -0.05% | [3] 4.7% | [4] 16.5% | [5] -3.65% | [6] 25.4%

Cc1c(Cl)ccc2c1NC(=O)C2(O)C1Cc2ccccc2C1=O (stereo unspecified)
inactive: [1] 44.5% | [2] 21.1% | [3] 37.5% | [4] 34% | [5] 15.1% | [6] 28%

CC(C)N(CC(c1ccccc1)C(C)(O)c1ccccc1)C(C)C (stereo unspecified)
inactive: [1] -10.1% | [2] 15.7% | [3] -7.55% | [4] 4.2% | [5] 26.7% | [6] -21.1%

COc1ccc(C(=O)c2ccc(C)c3c(C)cccc23)cc1
inactive: [1] 4.5% | [2] -9.55% | [3] 4.9% | [4] -16.6% | [5] -7.9% | [6] 4.85%

CCCCCCCCCCCCCCCCCCOc1c(Cl)c(Cl)c(Cl)c(Cl)c1Cl
inactive: [1] 15.1% | [2] -1.55% | [3] -8.25% | [4] -25.9% | [5] -7.4% | [6] -8.1%

Cc1ccccc1NC(=O)CSc1nnc(Cc2ccccc2)o1
inactive: [1] -15.3% | [2] -20.6% | [3] -36.8% | [4] -13.5% | [5] -33.8% | [6] -35.5%

CCCCCCCCCCCCCCCCCC(=O)O
inactive: [1] -5.2% | [2] -17.4% | [3] 0.1% | [4] -5.75% | [5] -17.1% | [6] 6.05%

CCCCCCCCC(C)c1cccc(C(C)CCCCCCCC)c1O (stereo unspecified)
inactive: [1] 33% | [2] 14.6% | [3] 10.5% | [4] 22.2% | [5] 14.8% | [6] 2.6%

COc1ccc([N+](=O)[O-])c2c(NCCC[N+](C)(C)[O-])c3ccccc3nc12
inactive: [1] 24.9% | [2] -13.3% | [3] 3.05% | [4] -46.8% | [5] -19.2% | [6] 19.7%

O=C(O)/C=C/c1ccccc1Br
inactive: [1] 20.8% | [2] 3.5% | [3] 12.7% | [4] 8.3% | [5] -8.7% | [6] -17.4%

N#CC(=C1CCCCC1)c1ccccc1
inactive: [1] -14.1% | [2] -21.2% | [3] -21.6% | [4] -5.75% | [5] -15.9% | [6] -27.1%
